# Results reported in a collection of fitness landscapes (doi:10.1126/science.1257360).
# In all, about 140,000 sequences were measured (“enrichment ratio after two sorts for PhoP signalling”: median about 0, highest 2% from about 11 on). For the sample, the highest values were picked, then their nearest neighbours and some sequences at random.
# B1: PhoQ; a variant is named by its letters at X, in order, P23837 (parent)
# chain: MKKLLRLFFPLSLRVRFLLATAAVVLVLSLAYGMVALIGYSVSFDKTTFRLLRGESNLFYTLAKWENNKLHVELPENIDKQSPTMTLIYDENGQLLWAQRDVPWLMKMIQPDWLKSNGFHEIEADVNDTSLLLSGDHSIQQQLQEVREDDDDAEMTHSVAVNVYPATSRMPKLTIVVVDTIPVELKSSYMVWSWFIYVLSANLLLVIPLLWVAAWWSLRPIEALAKEVRELEEHNRELLNPATTRELTSLVRNLNRLLKSERERYDKYRTTLTDLTHSLKTPLXXLQXXLRSLRSEKMSVSDAEPVMLEQISRISQQIGYYLHRASMRGGTLLSRELHPVAPLLDNLTSALNKVYQRKGVNISLDISPEISFVGEQNDFVEVMGNVLDNACKYCLEFVEISARQTDEHLYIVVEDDGPGIPLSKREVIFDRGQRVDTLRPGQGVGLAVAREITEQYEGKIVAGESMLGGARMEVIFGRQHSAPKDE
# Variants of: B1
# Assay: enrichment ratio after two sorts for PhoP signalling (ratio (wild type AVST 3.29)); higher = more functional
# Conditions: with PhoP (E. coli)
row,Variant,enrichment ratio
1,SCPM,7.6
2,SCPI,15.2
3,PQKP,≤ 0.25
4,RTKL,≤ 0.25
5,YQFF,≤ 0.25
6,PSPG,≤ 0.25
7,QCSK,≤ 0.25
8,QCSG,32
9,GCSG,6.35
10,QCWG,1.24
11,QCSN,17.6
12,GCSN,3.22
13,YSWT,≤ 0.25
14,VTWY,≤ 0.25
15,LKQC,≤ 0.25
16,MYLH,≤ 0.25
17,YKYI,≤ 0.25
18,TDCQ,20.3
19,TDCS,11.3
20,TDCI,≤ 0.25
21,FDCA,≤ 0.25
22,ADCS,≤ 0.25
23,FDCQ,≤ 0.25
24,TDCA,14.6
25,LTCQ,≤ 0.25
26,KDCA,≤ 0.25

row,Variant,enrichment ratio
1,ERGV,≤ 0.25
2,TKWP,≤ 0.25
3,KYMY,≤ 0.25
4,TKMY,24
5,STMY,12.6
6,PTMY,≤ 0.25
7,AIMY,6.62
8,ADMY,0.253
9,SWMY,≤ 0.25
10,HKMY,≤ 0.25
11,AGMY,20
12,TGMY,12.7
13,RGMY,≤ 0.25
14,NGMY,≤ 0.25
15,ICMS,2.8
16,QRAT,≤ 0.25
17,FCCR,≤ 0.25
18,DASH,≤ 0.25
19,RNKS,≤ 0.25
20,AEME,29.5
21,CTMY,42.4
22,ATMY,7.37
23,AEYE,≤ 0.25
24,KSMY,≤ 0.25
25,WIMY,≤ 0.25
26,NSMY,≤ 0.25

row,Variant,enrichment ratio
1,NEMY,≤ 0.25
2,TGME,≤ 0.25
3,AEMY,20.4
4,YTMY,≤ 0.25
5,TSMY,12.3
6,NYYK,≤ 0.25
7,IYHP,≤ 0.25
8,HPGR,≤ 0.25
9,EGAD,≤ 0.25
10,VQVR,≤ 0.25
11,KMTK,≤ 0.25
12,RCAP,≤ 0.25
13,FMFM,≤ 0.25
14,VPMC,≤ 0.25
15,SRMC,≤ 0.25
16,VYMC,0.507
17,MEMC,4.97
18,TCMC,24.2
19,EEMC,≤ 0.25
20,VEMC,15.7
21,ITMC,≤ 0.25
22,TEMC,18.9
23,TYMC,≤ 0.25
24,VCMC,1.73
25,IEMC,12.9
26,DVLN,≤ 0.25

row,Variant,enrichment ratio
1,IGSC,≤ 0.25
2,SHAH,5.87
3,VCLL,6.51
4,FKPV,≤ 0.25
5,QEMC,≤ 0.25
6,KAMC,≤ 0.25
7,TAMC,14.6
8,NEMC,≤ 0.25
9,KYMC,≤ 0.25
10,SYMC,≤ 0.25
11,SPMC,≤ 0.25
12,SIMC,19.4
13,YAMC,≤ 0.25
14,SCMC,12.6
15,SEMC,18
16,SLMC,3.3
17,KIGP,≤ 0.25
18,VITT,≤ 0.25
19,TPNM,≤ 0.25
20,YGCE,≤ 0.25
21,NYTT,≤ 0.25
22,FHLQ,≤ 0.25
23,ESME,≤ 0.25
24,VRRK,≤ 0.25
25,PKDY,≤ 0.25
26,VMIQ,≤ 0.25

row,Variant,enrichment ratio
1,YFFH,≤ 0.25
2,WWTW,≤ 0.25
3,GPQA,≤ 0.25
4,STMC,8.81
5,SAMC,18.1
6,IIMC,≤ 0.25
7,EEMP,≤ 0.25
8,QQNV,≤ 0.25
9,YMKP,≤ 0.25
10,TWQM,≤ 0.25
11,TNQM,14.3
12,LNQM,≤ 0.25
13,NNCK,≤ 0.25
14,MNQM,≤ 0.25
15,NNQM,30
16,TMQM,12.8
17,KMQM,≤ 0.25
18,HAQM,≤ 0.25
19,VGDP,≤ 0.25
20,RAMR,≤ 0.25
21,YTYM,≤ 0.25
22,WMWP,≤ 0.25
23,TDVG,4.14
24,YTIC,≤ 0.25
25,TDIC,14.4
26,STIC,13

row,Variant,enrichment ratio
1,KDVC,≤ 0.25
2,SCIC,7.92
3,SYVC,0.486
4,LTIC,≤ 0.25
5,TDVC,24.1
6,KSIC,≤ 0.25
7,SDVG,1.53
8,SDVC,11.5
9,NESI,≤ 0.25
10,PFYL,≤ 0.25
11,GFIL,≤ 0.25
12,INEF,≤ 0.25
13,MTNK,≤ 0.25
14,IERL,≤ 0.25
15,MGNR,≤ 0.25
16,FHQW,≤ 0.25
17,WMHQ,≤ 0.25
18,VIIW,≤ 0.25
19,SDIC,15.1
20,SDRC,≤ 0.25
21,SYIC,0.411
22,VCHE,≤ 0.25
23,GIRT,≤ 0.25
